A number with no mark means an inactive call. No rule for the calls is given here. A value given as a limit tells only on which side of the number the result lay.
Potency is read from the fitted curve at half-maximal effect.

This assay relates to HIV-1 nucleocapsid protein NCp7 (binding to TG oligonucleotide). In words: HIV Nucleocapsid (AID 346).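 Also: potency is for inhibitors that block NC binding and lower polarization.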 As to conditions: HIV-1 NC / fluorescein-TGTGTGTG probe, fluorescence polarization. The essentials:
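NCp7 100 nM + fluorescein TG4xF 10 nM; Hepes pH 7.5/250mM NaCl/1uM ZnCl2/0.004% PEG 20000; 1 hr RT; FP, 45 s exposure; oligo-only wells as negative control.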
Turning to `O=c1c(-c2cc(F)cc(F)c2)nc2cnc(Oc3ccccc3)nc2n1C1CC1`, the Potency is over 20 µM.

As to `CN1CCN(c2ncncc2-c2ccccc2C(F)(F)F)CC1`, the Potency is over 20 µM.

With `CCNc1ncc2nc(-c3cn(C)c4ccccc34)c(=O)n(Cc3ccc(F)cc3)c2n1`, the Potency is over 20 µM.

As for `CN1CCN(c2ccnc(-c3ccccc3C(F)(F)F)n2)CC1`, the Potency is over 20 µM.

For the molecule `Cc1noc(C)c1C(=O)N1CCC2(CCCN(Cc3nccs3)C2)CC1`, the Potency is over 20 µM.

Take `CN1CCN(c2cc(-c3ccccc3Cl)ncn2)CC1`: the Potency was over 20 µM.

With `COCC(=O)N1CCC2(CC1)CN(C(=O)Nc1ccc(OC)cc1)C2`, the Potency is over 20 µM.

Turning to `CC(C)NC(=O)N1CC[C@@]2(CCCN(C(=O)c3csnn3)C2)C1`, the Potency was over 20 µM.

Regarding `CS(=O)(=O)N1CCC2(CCN(C(=O)Nc3cccc(F)c3)CC2)CC1`, the Potency is over 20 µM.

In the case of `Cn1cccc1C(=O)N1CCC2(CCN(C(=O)Nc3ccccc3)CC2)CC1`, the Potency is over 20 µM.

Take `CN(C)Cc1ccccc1-c1cncnc1Nc1ccccc1`: the Potency was over 20 µM.

Consider `O=C(c1ccco1)N1CCC[C@@]2(CCN(Cc3ccccc3)C2)C1`, for which the Potency was over 20 µM.

Take `COC(=O)N1CCC2(CC1)CN(C(c1ccccc1)c1ccccc1)C2`: the Potency is over 20 µM.

Consider `CC(C)NC(=O)N1CC[C@@]2(CCCN(C(=O)c3cc(C(F)(F)F)cc(C(F)(F)F)c3)C2)C1`, for which the Potency was over 20 µM.

For `CC(=O)NCCNc1ncnc2ccc(-c3ccccc3C(F)(F)F)cc12`, the Potency is over 20 µM.

Turning to `N#Cc1cccc(NC(=O)N2CCC3(CC2)CCN(C(=O)c2ccco2)CC3)c1`, the Potency is over 20 µM.

As to `COc1ccc2[nH]cc(CCNc3cc(-c4c(C)noc4C)ncn3)c2c1`, the Potency is over 20 µM.

In the case of `O=C(Nc1cccc(F)c1)N1CCCC2(CCN(S(=O)(=O)c3ccccc3)CC2)C1`, the Potency was over 20 µM.

As for `CN(C)C(=O)c1ccc(-c2ccc3ncnc(NCc4cccnc4)c3c2)cc1`, the Potency was over 20 µM.

Regarding `COC(=O)N1CCC2(CC1)CN(C(=O)Nc1ccccc1)C2`, the Potency was over 20 µM.

On to `O=C(c1cc(C(F)(F)F)cc(C(F)(F)F)c1)N1CCC2(CCN(Cc3ccncc3)CC2)CC1`, for which the Potency was over 20 µM.

As for `CC(=O)N1CCC[C@@]2(CCN(Cc3nccs3)C2)C1`, the Potency is over 20 µM.

`O=C(c1cnccn1)N1CCC2(CC1)CN(C(c1ccccc1)c1ccccc1)C2`: the Potency was over 20 µM.

`COc1ccccc1CN1CCC2(CC1)CCN(C(=O)c1csnn1)CC2`: the Potency was over 20 µM.

`N#Cc1cccc(NC(=O)N2CC[C@@]3(CCCN(C(=O)c4cnccn4)C3)C2)c1`: the Potency is over 20 µM.

On to `N#CCCn1c(=O)cnc2cnc(Oc3ccccc3)nc21`, for which the Potency is over 20 µM.

Consider `COc1ccc2[nH]cc(CCNc3ncncc3-c3ccccc3CN(C)C)c2c1`, for which the Potency is over 20 µM.

Consider `CS(=O)(=O)N1CCC[C@@]2(CCN(C(=O)Nc3ccccc3)C2)C1`, for which the Potency was over 20 µM.

As for `COc1ccc(C(=O)N2CCC[C@@]3(CCN(C(=O)Nc4cccc(C#N)c4)C3)C2)cc1`, the Potency is over 20 µM.

Consider `CCNc1ncc2ncc(=O)n(C)c2n1`, for which the Potency was over 20 µM.

Regarding `COc1ncc2nc(-c3ccccc3)c(=O)n(C)c2n1`, the Potency was over 20 µM.

Consider `CN1CCN(c2nc(-c3ccc(N(C)C)cc3)nc3ccccc23)CC1`, for which the Potency was over 20 µM.

As to `Cc1noc(C)c1-c1nc(Nc2ccncc2)c2ccccc2n1`, the Potency is over 20 µM.

For the molecule `N#Cc1ccc(CN2CC3(CCN(C(=O)c4ccncc4)CC3)C2)cc1`, the Potency is over 20 µM.

As to `COc1cccc(Cn2c(=O)c(-c3cccc(Cl)c3)nc3cncnc32)c1`, the Potency was over 20 µM.

For `Cc1noc(C)c1C(=O)N1CCC2(CCN(C(=O)NC(C)C)CC2)CC1`, the Potency was over 20 µM.

As to `Cc1nc2cnc(Oc3ccccc3)nc2n(CCC#N)c1=O`, the Potency was over 20 µM.

With `CN(C)Cc1ccccc1-c1cc(NCc2ccccc2)ncn1`, the Potency was over 20 µM.

In the case of `CS(=O)(=O)N1CCC[C@@]2(CCN(c3ncccn3)C2)C1`, the Potency was over 20 µM.

For the molecule `O=C(c1cnccn1)N1CCC2(CC1)CN(c1cccc(-c3ccccc3)c1)C2`, the Potency is over 20 µM.

Source of the values: PubChem BioAssay (NCATS).
